For this assay, the target named is Genome polyprotein (dengue virus type 2) (UniProt P29990).
Where [1] appears, read: Thailand/16681/1984, Concentration 25.0 uM, Number of replicates 1.0.

The record followed here is ChEMBL document CHEMBL5606460, “ASAP - DENV-2 NS2B-NS3 protease fluorescence single point” (2024).

In all, about 2,000 compounds went through this assay and about 110 (5.5%) showed an effect of 50% or more. Shown is part of a subset that was picked to be rich in strong results.

The inhibition is the drop in the measured response relative to a control, in per cent. Turning to `Cn1cc(CNC(=O)c2ccccc2CN)cn1`, the inhibition runs as follows: (Thailand/16681/1984, Concentration 49.5 uM, Number of replicates 2.0, Standard deviation 4.704758964680012 %) -1.53%; (Thailand/16681/1984, Concentration 99.01 uM, Number of replicates 2.0, Standard deviation 3.3738585950449482 %) -6.84%; (Thailand/16681/1984, Concentration 198.0 uM, Number of replicates 2.0, Standard deviation 1.4794083306984744 %) -5.39%.

With `c1cnc2c(CN3CCC(c4c[nH]c5cccnc45)CC3)c[nH]c2c1`, the inhibition reads like this: (Thailand/16681/1984, Concentration 49.5 uM, Number of replicates 2.0, Standard deviation 2.401783006640112 %) -4.14%; (Thailand/16681/1984, Concentration 99.01 uM, Number of replicates 2.0, Standard deviation 2.691377880268528 %) -3.47%; (Thailand/16681/1984, Concentration 198.0 uM, Number of replicates 2.0, Standard deviation 2.989922552884535 %) -1.51%.

Consider `O=Cc1ccc(N2CCC(C(=O)N[C@@H](Cc3ccccc3)c3ccccc3)CC2)cc1`, for which the inhibition under setting [1] was found to be 4.84%.

Consider `O=Cc1ccc(N2CCC(C(=O)NC[C@H]3COc4ccccc4O3)CC2)cc1`, for which the inhibition under setting [1] worked out at 15.5%.

In the case of `C#CCN(Cc1ccccc1Cl)C(=O)C1CCN(c2ccc(C=O)cc2)CC1`, the inhibition under setting [1] came to 14.7%.

Take `CNC(=O)c1cncnc1NS(=O)(=O)c1ccc(Oc2ccccc2Cl)cc1`: the inhibition (Thailand/16681/1984, Concentration 49.5 uM, Number of replicates 2.0, Standard deviation 1.0127526920144583 %) amounted to 5.46%; the inhibition (Thailand/16681/1984, Concentration 99.01 uM, Number of replicates 2.0, Standard deviation 1.3865274661736828 %) stood at 5.75%; the inhibition (Thailand/16681/1984, Concentration 198.0 uM, Number of replicates 2.0, Standard deviation 1.0625889801550739 %) is 3.56%.

On to `CNC(=O)c1cc(Cl)ccc1NS(=O)(=O)c1ccc(C(=O)N2CCOCC2)cc1`, for which the inhibition worked out at 0.016% (Thailand/16681/1984, Concentration 49.5 uM, Number of replicates 2.0, Standard deviation 0.9242131636205312 %); 0.743% (Thailand/16681/1984, Concentration 99.01 uM, Number of replicates 2.0, Standard deviation 0.5448647637736805 %); 3.74% (Thailand/16681/1984, Concentration 198.0 uM, Number of replicates 2.0, Standard deviation 0.08706358790592401 %).

In the case of `CNC(=O)c1cc(C#N)ccc1NS(=O)(=O)c1ccc(Oc2ccccc2Cl)cc1`, the inhibition came to 49.4% (Thailand/16681/1984, Concentration 49.5 uM, Number of replicates 2.0, Standard deviation 0.4271842721165937 %); 88.8% (Thailand/16681/1984, Concentration 99.01 uM, Number of replicates 2.0, Standard deviation 0.14972718509713318 %); 94% (Thailand/16681/1984, Concentration 198.0 uM, Number of replicates 2.0, Standard deviation 0.1152868035427591 %).

For the molecule `CNC(=O)c1nc(Cl)ccc1NS(=O)(=O)c1ccc(Oc2ccccc2Cl)cc1`, the inhibition came out at 6.34% (Thailand/16681/1984, Concentration 49.5 uM, Number of replicates 2.0, Standard deviation 0.5855266102241418 %); 6.62% (Thailand/16681/1984, Concentration 99.01 uM, Number of replicates 2.0, Standard deviation 0.14494638377684543 %); 4.4% (Thailand/16681/1984, Concentration 198.0 uM, Number of replicates 2.0, Standard deviation 0.056926230997118174 %).

Take `CCc1ccc(NS(=O)(=O)c2ccc(Oc3ccccc3Cl)cc2)c(C(=O)NC)c1`: the inhibition is, setting by setting: (Thailand/16681/1984, Concentration 49.5 uM, Number of replicates 2.0, Standard deviation 2.280534278494396 %) 20.1%; (Thailand/16681/1984, Concentration 99.01 uM, Number of replicates 2.0, Standard deviation 1.9533776277108892 %) 35.5%; (Thailand/16681/1984, Concentration 198.0 uM, Number of replicates 2.0, Standard deviation 2.0141203401343657 %) 57.1%.

For `CNC(=O)c1cc(Cl)ncc1NS(=O)(=O)c1ccc(Oc2ccccc2Cl)cc1`, the inhibition by setting is: (Thailand/16681/1984, Concentration 49.5 uM, Number of replicates 2.0, Standard deviation 0.003826975991637689 %) -0.629%; (Thailand/16681/1984, Concentration 99.01 uM, Number of replicates 2.0, Standard deviation 0.08610681229787821 %) -0.288%; (Thailand/16681/1984, Concentration 198.0 uM, Number of replicates 2.0, Standard deviation 0.5032468582115982 %) 12.6%.

Regarding `CNC(=O)c1cc(Br)cnc1NS(=O)(=O)c1ccc(Oc2ccccc2Cl)cc1`, the inhibition reads like this: (Thailand/16681/1984, Concentration 49.5 uM, Number of replicates 2.0, Standard deviation 0.1523274770628613 %) 20.5%; (Thailand/16681/1984, Concentration 99.01 uM, Number of replicates 2.0, Standard deviation 0.08785965758059779 %) 73.9%; (Thailand/16681/1984, Concentration 198.0 uM, Number of replicates 2.0, Standard deviation 0.12988512316778045 %) 87.2%.

Consider `C[C@H]1COCCN1C(=O)c1cc(Cl)ccc1NS(=O)(=O)c1ccc(Oc2ccccc2Cl)cc1`, for which the inhibition came to 42.6% (Thailand/16681/1984, Concentration 49.5 uM, Number of replicates 2.0, Standard deviation 1.11087224122176 %); 79.8% (Thailand/16681/1984, Concentration 99.01 uM, Number of replicates 2.0, Standard deviation 0.41977451897359047 %); 92.9% (Thailand/16681/1984, Concentration 198.0 uM, Number of replicates 2.0, Standard deviation 0.050716482924917095 %).

Take `Cc1cc(CO)c2cccc(NC(=O)CN3CCOCC3)c2n1`: the inhibition is, setting by setting: (Thailand/16681/1984, Concentration 49.95 uM, Number of replicates 2.0, Standard deviation 2.1720644748171827 %) 8.27%; (Thailand/16681/1984, Concentration 99.9 uM, Number of replicates 2.0, Standard deviation 1.8504772771832996 %) 15.1%.

In the case of `CS(=O)(=O)N1CCC(C(=O)Nc2nc3c(F)cccc3s2)CC1`, the inhibition was 0.796% (Thailand/16681/1984, Concentration 49.5 uM, Number of replicates 2.0, Standard deviation 0.96531236791799 %); 0.997% (Thailand/16681/1984, Concentration 99.01 uM, Number of replicates 2.0, Standard deviation 0.9471689504241718 %); 0.83% (Thailand/16681/1984, Concentration 198.0 uM, Number of replicates 2.0, Standard deviation 0.2746253667085591 %).

Consider `NCc1cccc(NC(=O)[C@H]2CCN(C(=O)OCc3ccccc3)C2)c1`, for which the inhibition runs as follows: (Thailand/16681/1984, Concentration 49.5 uM, Number of replicates 2.0, Standard deviation 1.9221944810499825 %) -1.99%; (Thailand/16681/1984, Concentration 99.01 uM, Number of replicates 2.0, Standard deviation 1.6664051520702452 %) -1.6%; (Thailand/16681/1984, Concentration 198.0 uM, Number of replicates 2.0, Standard deviation 2.955416090340052 %) -1.98%.

Consider `O=Cc1ccc(N2CCC(C(=O)N[C@H]3CCOc4ccc(F)cc43)CC2)cc1`, for which the inhibition under setting [1] was 15.7%.

Regarding `COc1cc(Cc2cnn(-c3ccc(F)cc3)c2)nc(N2CCNCC2)n1`, the inhibition (Thailand/16681/1984, Concentration 49.5 uM, Number of replicates 2.0, Standard deviation 0.031215136118926425 %) was determined as 0.871%; the inhibition (Thailand/16681/1984, Concentration 99.01 uM, Number of replicates 2.0, Standard deviation 1.7579341775024742 %) was determined as 1.83%; the inhibition (Thailand/16681/1984, Concentration 198.0 uM, Number of replicates 2.0, Standard deviation 1.6450393762001025 %) was 5.51%.

Turning to `O=C(O)c1ccn(C2CCN(Cc3c[nH]c4ccccc34)CC2)n1`, the inhibition was -2.55% (Thailand/16681/1984, Concentration 49.5 uM, Number of replicates 2.0, Standard deviation 2.1869842063089484 %); -2.42% (Thailand/16681/1984, Concentration 99.01 uM, Number of replicates 2.0, Standard deviation 2.684345636447637 %); -2.46% (Thailand/16681/1984, Concentration 198.0 uM, Number of replicates 2.0, Standard deviation 2.4976754742252494 %).

Regarding `Cc1cnc(NC(=O)C2CCN(c3ccc(C=O)cc3)CC2)c([N+](=O)[O-])c1`, the inhibition under setting [1] worked out at 14.4%.
